Only some compounds are listed: those with a hit (about 4.9% of all), similar ones and a draw of the others.
tim10-1 inh: tim10-1 yeast growth inhibition | S. cerevisiae tim10-1 ts strain growth, BacTiter-Glo, 24 h | inhibition, % at 20 µM | hit rate 2.2% among 330,000 | AID 463190;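 active means inhibition of at least 40%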;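 further: mutant grown at 25 °C; 0% = DMSO wells with yeast and 100% = wells holding no yeast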
NALP1 yeast inh: blocks the NALP1 inflammasome reconstituted in yeast; hit rate 0.61% among 280,000; inhibition, % at 10 µM; S. cerevisiae NALP1/ASC/caspase-1 growth, X-gal OD620, 72 h; in the data active means inhibition mostly above about 24%, no sharp cut-off; inactive means mostly below about 32%
SKKanGAS inh: SKKanGAS growth inhibition | hit rate 1.3% among 300,000 | inhibition, % at 7.5 µM | S. pyogenes SKKanGAS, kanamycin growth, BacTiter-Glo, 6 h | AID 1662;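 active means mean replicate score, as percent of positive control median, at least 50; inconclusive means mean below 50 but one replicate at or above 50; inactive means mean and every replicate below 50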;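 further: strain carries kanamycin resistance gene driven by streptokinase promoter and grows in 40 µg/ml kanamycin; loss of luminescence reflects streptokinase promoter inhibition or plain growth inhibition; 0% = median of DMSO wells and 100% = positive control at its reference dose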
TIM10 inh: growth inhibitors of TIM10 yeast strain | AID 463195 | hit rate 1.4% among 330,000 | S. cerevisiae TIM10 strain growth, BacTiter-Glo luminescence, 24 h | inhibition, % at 10 µM;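 active means inhibition of 40% or more at the single tested concentration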;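 further: wild-type TIM10 isogenic control strain grown at permissive 25 °C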
NALP3 yeast inh: inhibitors of NALP3 inflammasome in yeast; Yeast reconstituted NLRP3/ASC/caspase-1, beta-gal luminescence, 24 h; inhibition, % at 10 µM; hit rate 0.39% among 330,000;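 active means inhibition of 50% or more; inactive means inhibition below 50%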;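 further: plate controls were induced DMSO wells for no effect and uninduced yeast grown without galactose for full effect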
tim23-1 inh: growth inhibitors of tim23-1 mutant yeast | S. cerevisiae tim23-1 growth, BacTiter-Glo luminescence, 24 h | inhibition, % at 20 µM | hit rate 1.3% among 330,000;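 active means growth inhibition of the mutant yeast at or above 50%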;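 further: temperature-sensitive mutant grown at 25 °C; plate controls were DMSO-treated mutant yeast for no effect and medium wells lacking yeast for full effect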
* hit, by the source's call.

How did Cc1cccc(C(=O)NC(=S)NNC(=O)c2cccs2)c1 do in these assays?
tim10-1 inh: 29; NALP1 yeast inh: 7; SKKanGAS inh: 51*; TIM10 inh: 15; NALP3 yeast inh: 29; tim23-1 inh: -6

How did Oc1c(N=NC(=S)Nc2ccccc2F)c2ccccc2n1Cc1ccccc1 do in these assays?
tim10-1 inh: 24; NALP1 yeast inh: 1; SKKanGAS inh: inconclusive; TIM10 inh: 17; NALP3 yeast inh: 14; tim23-1 inh: 17

Results for Oc1cccc(-c2nc3c4c(ncn3n2)-c2ccccc2CC42CCCC2)c1 ?
tim10-1 inh: 19; NALP1 yeast inh: 14; SKKanGAS inh: 106*; TIM10 inh: 2; NALP3 yeast inh: 2; tim23-1 inh: 17

Results for Cc1c(N/N=C(\C#N)C(=O)c2ccc(Cl)cc2)c(=O)n(-c2ccccc2)n1C ?
NALP1 yeast inh: 4; SKKanGAS inh: 100*

How did CCN(CC)CCn1c(NCc2ccccn2)nc2ccccc21 do in these assays?
tim10-1 inh: -1; NALP1 yeast inh: 42*; SKKanGAS inh: -2; TIM10 inh: -7; NALP3 yeast inh: 5; tim23-1 inh: 2

How did C[C@@H]1CCC(=O)N(CC[C@H](Sc2ccccc2)c2ccccc2)CC1 do in these assays?
tim10-1 inh: 39; NALP1 yeast inh: -11; SKKanGAS inh: 5; TIM10 inh: 13; NALP3 yeast inh: 26; tim23-1 inh: 28

Results for Cc1cccc(/C=N/NC(=O)Cc2ccc(Cl)cc2)c1O ?
tim10-1 inh: -11; NALP1 yeast inh: 6; SKKanGAS inh: 107*; TIM10 inh: 9; NALP3 yeast inh: 14; tim23-1 inh: 35

Results for COc1ccc(-n2c(CCc3ccccc3)nnc2SCC(=O)NCc2ccccc2)cc1 ?
tim10-1 inh: 30; NALP1 yeast inh: 11; SKKanGAS inh: -2; TIM10 inh: 20; NALP3 yeast inh: 3; tim23-1 inh: 5

How did CCN(CC(=O)Nc1ccccc1OC)C(=O)c1ccc2[nH]c3c(c2c1)CC(C)CC3 (stereo unspecified) do in these assays?
tim10-1 inh: 17; TIM10 inh: 27; NALP3 yeast inh: 20; tim23-1 inh: 40

How did O=C(/C=C/Nc1ccc(F)c(Cl)c1)c1ccco1 do in these assays?
tim10-1 inh: 3; NALP1 yeast inh: 31*; SKKanGAS inh: -7; TIM10 inh: 11; NALP3 yeast inh: 2; tim23-1 inh: 13

Results for CCOc1ccc2nc(N(CCCN(C)C)C(=O)c3ccc4c(c3)CCCC4)sc2c1 ?
tim10-1 inh: 23; NALP1 yeast inh: 30; SKKanGAS inh: 1; TIM10 inh: 7; NALP3 yeast inh: 28; tim23-1 inh: 23

How did CSc1ccccc1-c1n[nH]c(=S)o1 do in these assays?
tim10-1 inh: 24; NALP1 yeast inh: -48; SKKanGAS inh: 56*; TIM10 inh: 3; NALP3 yeast inh: 13; tim23-1 inh: 20

What do the screens show for `CN1CCNC(=O)C1CC(=O)NCCc1ccccc1F` (stereo unspecified)?
tim10-1 inh: -7; NALP1 yeast inh: 10; SKKanGAS inh: -1; TIM10 inh: -17; NALP3 yeast inh: 13; tim23-1 inh: 2

What do the screens show for `CC(=O)N1CC(C)Oc2ccc(S(=O)(=O)Nc3ccc(Cl)cn3)cc21` (stereo unspecified)?
tim10-1 inh: 6; NALP1 yeast inh: 21; SKKanGAS inh: 39; TIM10 inh: -2; NALP3 yeast inh: -1; tim23-1 inh: 2

Results for CC(=O)Nc1ccc(NS(=O)(=O)c2ccc(-c3cnc(C4CC4)o3)cc2)cc1 ?
tim10-1 inh: 12; NALP1 yeast inh: 11; SKKanGAS inh: -12; TIM10 inh: -1; NALP3 yeast inh: 14; tim23-1 inh: 12

What do the screens show for `O=C(CNC(=O)c1cccs1)N/N=C/c1ccco1`?
tim10-1 inh: -5; NALP1 yeast inh: 29*; SKKanGAS inh: 1; TIM10 inh: 5; NALP3 yeast inh: 13; tim23-1 inh: -1

What do the screens show for `Cn1c(N/N=C/c2c[nH]c3ccccc23)nc2ccccc21`?
tim10-1 inh: 11; NALP1 yeast inh: 5; SKKanGAS inh: 29; TIM10 inh: -10; NALP3 yeast inh: 14; tim23-1 inh: -25

What do the screens show for `CCOC(=O)CSc1nc(-c2ccccn2)ncc1OC`?
tim10-1 inh: -9; NALP1 yeast inh: 5; SKKanGAS inh: 11; TIM10 inh: -26; NALP3 yeast inh: -9; tim23-1 inh: -21

Results for COc1ccc(/C=C(\C#N)C(=O)OCC(=O)NCc2ccccc2OC)cc1 ?
tim10-1 inh: 2; SKKanGAS inh: 18; TIM10 inh: -9; NALP3 yeast inh: 18; tim23-1 inh: 1

Results for O=C(CCc1nc(-c2ccccc2)c(-c2ccccc2)o1)OCc1ccc(Cl)cc1 ?
tim10-1 inh: 20; NALP1 yeast inh: 37*; SKKanGAS inh: -2; TIM10 inh: -17; NALP3 yeast inh: 0; tim23-1 inh: 7

Results for Cc1ccc2nc(NC(=O)c3ccc(-c4nc5ccccc5s4)s3)sc2c1 ?
tim10-1 inh: 7; NALP1 yeast inh: 33; TIM10 inh: 6; NALP3 yeast inh: 6; tim23-1 inh: 8

How did CCCc1[nH][nH]c(=O)c1C(c1ccccc1)C(C#N)C#N (stereo unspecified) do in these assays?
tim10-1 inh: 20; NALP1 yeast inh: 3; SKKanGAS inh: 0; TIM10 inh: 27; NALP3 yeast inh: 14; tim23-1 inh: 38

Results for O=C(Nc1ccc(Nc2ccncc2)cc1)c1ccc([N+](=O)[O-])cc1 ?
tim10-1 inh: -49; NALP1 yeast inh: 10; SKKanGAS inh: 3; TIM10 inh: -16; NALP3 yeast inh: 18; tim23-1 inh: -15

What do the screens show for `CCC(C)Sc1cccc(-c2nc3ccc(C)cn3c2NCc2ccccc2)c1` (stereo unspecified)?
tim10-1 inh: 33; SKKanGAS inh: 67*; TIM10 inh: 5; NALP3 yeast inh: 23; tim23-1 inh: 6

Results for Nc1ccc(C(=O)c2cccs2)cc1 ?
tim10-1 inh: 7; NALP1 yeast inh: 48*; SKKanGAS inh: -2; TIM10 inh: 13; NALP3 yeast inh: 29; tim23-1 inh: 19

What do the screens show for `O=C(Nc1ccccc1)Nc1nnc(-c2ccccc2)o1`?
tim10-1 inh: -1; NALP1 yeast inh: 25*; SKKanGAS inh: 0; TIM10 inh: 9; NALP3 yeast inh: 14; tim23-1 inh: 6

What do the screens show for `Cc1cc(C)c(C)c(OCCCOc2cccc3cccnc23)c1`?
tim10-1 inh: 26; NALP1 yeast inh: 20; SKKanGAS inh: 61*; TIM10 inh: 31; NALP3 yeast inh: 10; tim23-1 inh: 17

Results for O=C(Nc1nnc(SCCC2OCCO2)s1)C1CC(=O)N(c2ccc(F)cc2)C1 (stereo unspecified) ?
tim10-1 inh: 12; NALP1 yeast inh: 16; SKKanGAS inh: 54*; TIM10 inh: 8; NALP3 yeast inh: 15; tim23-1 inh: 22

Source: PubChem BioAssay (several laboratories)
